Consider 16 molecules from ChEMBL document CHEMBL1961873, “Compounds: GSK PKIS; Assays: Nanosyn kinase panel” (2012).

As usually defined, the inhibition is the change of the read-out against control, counted positive when it falls.
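Further: reported values are mean percent inhibition of DDR2.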

This assay concerns the target T1, Discoidin domain-containing receptor 2 (Homo sapiens) (UniProt Q16832).
T1 sequence (whole entry): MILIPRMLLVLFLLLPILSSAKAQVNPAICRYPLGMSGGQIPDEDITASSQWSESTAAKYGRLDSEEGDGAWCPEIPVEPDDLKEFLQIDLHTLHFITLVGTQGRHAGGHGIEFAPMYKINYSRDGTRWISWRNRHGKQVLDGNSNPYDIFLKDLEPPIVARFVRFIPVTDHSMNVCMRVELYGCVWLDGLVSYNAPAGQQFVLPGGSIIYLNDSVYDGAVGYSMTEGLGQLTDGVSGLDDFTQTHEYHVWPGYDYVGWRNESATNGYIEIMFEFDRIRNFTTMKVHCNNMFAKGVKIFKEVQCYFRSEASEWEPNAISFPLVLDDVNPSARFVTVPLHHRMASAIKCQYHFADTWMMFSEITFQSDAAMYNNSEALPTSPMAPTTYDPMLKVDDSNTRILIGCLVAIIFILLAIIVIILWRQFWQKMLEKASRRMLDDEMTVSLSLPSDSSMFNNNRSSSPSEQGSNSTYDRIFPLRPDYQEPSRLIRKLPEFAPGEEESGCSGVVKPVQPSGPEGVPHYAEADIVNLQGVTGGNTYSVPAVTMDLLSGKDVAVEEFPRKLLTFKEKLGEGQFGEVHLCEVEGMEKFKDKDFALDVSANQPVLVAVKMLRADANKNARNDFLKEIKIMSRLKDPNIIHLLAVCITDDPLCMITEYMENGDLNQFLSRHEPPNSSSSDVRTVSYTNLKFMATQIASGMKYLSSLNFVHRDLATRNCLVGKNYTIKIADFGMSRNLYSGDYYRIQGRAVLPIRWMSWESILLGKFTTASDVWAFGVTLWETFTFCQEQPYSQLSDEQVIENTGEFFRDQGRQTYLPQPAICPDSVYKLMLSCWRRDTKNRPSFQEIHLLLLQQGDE
Particulars: at 0.1 µM.
Regarding `CNC(=O)c1cccc(C#Cc2cncnc2Nc2ccc(OCc3cccc(F)c3)c(Cl)c2)c1`, the inhibition stood at 0.18%.
The figure for `Fc1ccc(-c2cc(-c3c[nH]nc3-c3ccccn3)ccn2)cc1` is 1.07%.
In the case of `CN1CCC(n2cnc(-c3ccc(F)cc3)c2-c2ccnc(Nc3ccccc3)n2)CC1`, the inhibition was -0.08%.
Under `CCn1c(-c2nonc2N)nc2c(C#CC(C)(C)O)ncc(OC3CCNCC3)c21` stands 0.94%; under `COc1cccc(-c2c[nH]c3c(N/N=C/c4ccncc4)ncnc23)c1`, 3.82%.
With `Cc1ccc2c(-c3ccnc(Nc4ccccc4)n3)c(-c3ccc(F)cc3)nn2n1`, the inhibition came to 31.2%.
The figure for `COC(=O)Nc1nc2ccc(Oc3ccc(NC(=O)Nc4cccc(Cl)c4)cc3)cc2[nH]1` is 84.2%; for `COc1ccc(-c2cc(-c3c[nH]nc3-c3ccccn3)ccn2)cc1` it is 2.09%; for `COc1cc(/C=N/Nc2ncnc3[nH]ncc23)ccc1O` it is 1.42%.
Regarding `[O-][S+]1CCN(Cc2ccc(-c3ccc4ncnc(Nc5ccc(OCc6cccc(F)c6)c(Cl)c5)c4c3)o2)CC1`, the inhibition amounted to 2.52%.
`CCNC(=O)O[C@H]1CN[C@H](C#Cc2cc3ncnc(Nc4ccc(OCc5cccc(F)c5)c(Cl)c4)c3s2)C1`: the inhibition was 2.66%.
The figure for `CC1=C(C(=O)Nc2cc(Cl)c3[nH]ncc3c2)C(c2ccc(C(F)(F)F)cc2)CC(=O)N1` (stereo unspecified) is 1.75%; for `c1ccc(-c2nc3n(c2-c2ccc4c(c2)OCO4)CCC3)nc1` it is 0.99%; for `CCOc1ccc2c(-c3ccnc(Nc4cccc(C(F)(F)F)c4)n3)cnn2n1` it is 4.46%.
Under `CCN1CCC(CC(=O)Nc2n[nH]c3nnc(-c4cccc(F)c4F)cc23)CC1` stands 1.59%; under `COc1ccc2[nH]c3c4[nH]c5ccc(OC)cc5c4c4c(c3c2c1)C(=O)NC4=O`, 2.8%.
